From PubChem BioAssay AID2284326 (EPA ToxCast)
Inconclusive results are not listed. Activity calls are given as the source filed them. The calls were made as follows: active = hit-call score of the fitted dose curve at least 0.9, where 1 is the maximum; inconclusive = response in the unintended direction; inactive = score below 0.9.

test system: TPO (gene 7173); experiment: CCTE_GLTED_hTPO: CCTE's human Thyroperoxidase (hTPO) Inhibition Assay, Great Lakes Toxicology and Ecology Division (GLTED) Lab
Method: CCTE_GLTED_hTPO is a cell-free, single-readout assay designed to test the inhibitory activity of chemicals toward human thyroperoxidase (TPO) protein. Uninhibited enzyme converts Amplex UltraRed to a fluorescent product. Measurements were taken 0.5 hour after chemical dosing in a 96-well plate. CCTE_GLTED_hTPO is the assay component measured from the CCTE_GLTED_hTPO assay. It is designed to make measurements of enzyme activity, a form of enzyme reporter, as detected with […] by Fluorescence technology.Data from the assay component CCTE_GLTED_hTPO was analyzed at the assay endpoint CCTE_GLTED_hTPO in the positive analysis fitting direction relative to DMSO as the negative control and baseline of activity. Using a type of enzyme reporter (the Amplex UltraRed assay), loss-of-signal activity can be used to understand decreased peroxidase activity in the presence of excess […]. To generalize the intended target to other relatable targets, this assay endpoint is annotated to the 'oxidoreductase' intended target family, where the subfamily is 'peroxidase'.
[…]

| SMILES | AC50 | outcome |
| --- | --- | --- |
| O=C(Cl)C(F)(F)C(F)(F)C(F)(F)C(=O)Cl | 150 µM (active) | – |
| FC(F)=C(F)C(F)(F)C(F)(F)C(F)(F)C(F)(F)C(F)(F)C(F)(F)F | 30.9 µM (active) | – |
| O=C(Cl)C(F)(F)C(F)(F)C(F)(F)C(F)(F)C(F)(F)C(F)(F)C(F)(F)C(F)(F)F | – | inactive |
| O=C(O)C(F)(F)C(F)(F)C(F)(F)C(F)(F)C(F)(F)C(F)(F)C(F)(F)C(F)(F)Cl | 278 µM (active) | – |
| O=C(O)C(F)(F)C(F)(F)C(F)(F)C(F)(F)C(F)(F)C(F)(F)C(F)(F)C(F)(F)C(F)(F)C(F)F | – | inactive |
| O=C(Cl)C(F)(F)C(F)(F)C(F)(F)C(F)(F)C(F)(F)C(F)(F)F | 48.3 µM (active) | – |
| FC(F)(F)C(F)(F)C(F)(F)C(F)(F)C(F)(F)C(F)(F)CCS | – | inactive |
| CN(C(=O)C(F)(F)C(F)(F)C(F)(F)F)[Si](C)(C)C | 59.5 µM (active) | – |
| O=C(O)C(F)(OC(F)(F)C(F)(OC(F)(F)C(F)(F)C(F)(F)F)C(F)(F)F)C(F)(F)F (centres undefined) | 13.1 µM (active) | – |
| O=S(=O)(Cl)C(F)(F)C(F)(F)C(F)(F)C(F)(F)C(F)(F)C(F)(F)C(F)(F)C(F)(F)F | 276 µM (active) | – |
| O=C(O)C(F)(OC(F)(F)C(F)(OC(F)(F)C(F)(OC(F)(F)C(F)(F)C(F)(F)F)C(F)(F)F)C(F)(F)F)C(F)(F)F (centres undefined) | 0.0612 µM (active) | – |
| Cn1cc[nH]c1=S | 0.127 µM (active) | – |
| FC(F)(F)C(F)(F)C(F)(F)C(F)(F)C(F)(F)C(F)(F)C(F)(F)C(F)(F)CCS | 50 µM (active) | – |
| O=S(=O)(OCC(F)(F)F)C(F)(F)C(F)(F)C(F)(F)C(F)(F)F | 42.2 µM (active) | – |
